# Shown are actives, neighbours in structure and some others; about 4.6% of the full set was active somewhere.
# USP7 block: human USP7 deubiquitinase inhibition | Q93009 | purified USP7, Ub-rhodamine cleavage fluorescence | inhibition, % at 20 µM | 0.3% of 47,000 active | AID 1645854
# UCHL1 block: human UCHL1 deubiquitinase inhibition | P09936 | purified UCHL1, Ub-rhodamine cleavage fluorescence | inhibition, % at 20 µM | 0.2% of 47,000 active
# USP10 inh: human USP10 deubiquitinase inhibition; purified USP10, Ub-rhodamine fluorescence, 60 min; 1.1% of 47,000 active; inhibition, % at 20 µM; Q14694; AID 1645856
# Target sequence (Q14694 whole entry, looked up): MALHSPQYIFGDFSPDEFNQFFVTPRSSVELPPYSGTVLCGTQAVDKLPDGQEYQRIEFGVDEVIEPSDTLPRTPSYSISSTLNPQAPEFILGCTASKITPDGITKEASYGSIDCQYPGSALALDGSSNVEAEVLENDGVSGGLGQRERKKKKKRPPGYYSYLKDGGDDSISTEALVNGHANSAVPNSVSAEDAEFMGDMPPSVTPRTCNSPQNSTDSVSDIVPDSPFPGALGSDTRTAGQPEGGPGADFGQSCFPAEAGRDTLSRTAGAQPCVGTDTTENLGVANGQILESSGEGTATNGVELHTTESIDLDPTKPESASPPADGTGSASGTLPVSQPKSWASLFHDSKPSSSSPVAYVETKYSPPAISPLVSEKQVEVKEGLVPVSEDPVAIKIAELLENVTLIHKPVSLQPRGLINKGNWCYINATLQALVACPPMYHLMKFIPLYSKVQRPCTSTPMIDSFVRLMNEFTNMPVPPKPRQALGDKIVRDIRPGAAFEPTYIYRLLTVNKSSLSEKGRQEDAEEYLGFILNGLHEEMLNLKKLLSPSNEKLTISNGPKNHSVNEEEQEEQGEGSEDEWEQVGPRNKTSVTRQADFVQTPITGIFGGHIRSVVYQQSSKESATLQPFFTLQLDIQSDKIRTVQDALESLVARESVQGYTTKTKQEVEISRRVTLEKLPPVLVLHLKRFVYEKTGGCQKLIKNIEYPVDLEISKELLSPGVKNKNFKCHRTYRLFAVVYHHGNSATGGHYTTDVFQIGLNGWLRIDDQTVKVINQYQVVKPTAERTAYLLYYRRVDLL
# USP8 inh: inhibitors of human USP8 deubiquitinase; AID 1645853; purified USP8, Ub-rhodamine cleavage fluorescence, 30 min; 4.2% of 47,000 active; inhibition, % at 20 µM
# * marks the source's active call; other numbers are inactive results; . = not tested or not shown. Cut-off read from the data, not from the text of the source: active = inhibition above about 30%; inactive = the rest.
SMILES,USP7 block,UCHL1 block,USP10 inh,USP8 inh
CCc1nnc(-c2ccc3ccn(CC(=O)N4CCN(c5ccccn5)CC4)c3c2)o1,-12,17,33*,92*
C[C@@H]1CO[C@@H]2C3=C(C(=O)C=CC3=O)[C@H]3OC(=O)[C@@H]4CCC5[C@@H]1CCC52C34 (some centres not stated),-34,11,34*,34*
Cc1ccccc1NC(=O)Nc1ccccc1OCc1cc(=O)n2cccc(C)c2n1,23,-2,40*,46*
O=C1COc2ccc(S(=O)(=O)N3CCCC(C(=O)N4CCCCC4)C3)cc2N1 (configuration not stated),-2,1,1,19
O=C(O)c1cccnc1N1CCCC1c1ccccc1 (configuration not stated),0,0,-2,47*
O=C(CSc1nnc(-c2ccncc2)n1Cc1ccccc1)c1ccc2[nH]c(O)cc2c1,-1,-5,-3,65*
Cc1noc(-c2cccn2Cc2ccccc2F)n1,2,2,5,6
CC(C)c1ccc(-c2noc(SCC(=O)NCC3CCCO3)n2)cc1 (configuration not stated),-12,-2,1,-35
O=C(NC1CCCCC1)C(c1ccc(F)cc1)N(C(=O)C1COc2ccccc2O1)c1ccc2c(c1)OCO2 (configuration not stated),0,-1,14,41*
O=C(Cn1cc(S(=O)(=O)Cc2ccc(F)cc2)c2ccccc21)N1CCCCCC1,-81,0,0,-2
CN1[C@@H](CCC(=O)N2CCOCC2)CNC(=O)[C@@H]2[C@H]1CCN2Cc1ccc(F)cc1,-24,10,0,43*
COc1cc(Cl)c(C)cc1-n1cc(C(=O)c2cc(Cl)ccc2O)cc(C#N)c1=O,-13,-26,-7,5
CC(C)(C)C(=O)Nc1ccc(C(=O)Nc2cccc(-c3nnc(-c4ccccc4)o3)c2)cc1,7,1,38*,4
C[C@@H]1Cc2cc(O)cc(O)c2C(=O)O[C@H](C)CC(=O)OC[C@@H](O)CC(=O)O[C@H](C)Cc2cc(O)cc(O)c2C(=O)O[C@H](C)CC(=O)O1,3,6,8,4
CCN1CCc2nc(-c3ccccc3)n(CC(=O)N3CCOc4ccc(C)cc43)c(=O)c2C1,4,1,-5,59*
COc1ccc(-c2noc(-c3nnn(-c4ccccc4Cl)c3C)n2)cc1,1,4,4,4
COc1ccccc1-c1nc(Cn2nnc(C(=O)Nc3cc(C)cc(C)c3)c2N)c(C)o1,2,5,7,11
CCCCCCCc1cc(OC(=O)c2c(CCCCCCC)cc(O)cc2O[C@@H]2O[C@H](CO)[C@H](O)[C@H](O)[C@H]2O)cc(O)c1C(=O)O,100*,69*,100*,99*
Cc1cccc(-c2cc(CC3(C(=O)O)CCCN(C(=O)C4CC4)C3)on2)c1 (configuration not stated),1,-2,0,0
O=C(Nc1ccc2sccc2c1)c1ccc(S(=O)(=O)N2CCOCC2)cc1,0,3,0,9
Cc1ccc(C(=O)Nc2c(-c3ccc4c(c3)OCO4)c(=O)c3ccccc3n2C)cc1,-2,10,24,41*
CCN(CC)S(=O)(=O)c1ccc2[nH]c(=O)cc(C(=O)Nc3ccc4c(c3)OCO4)c2c1,1,-1,16,60*
Cc1cc(C(=O)COc2ncnc3sccc23)c(C)n1-c1ccc2c(c1)OCO2,-8,0,4,8
CCCn1c(=O)c2sccc2n2c(CCC(=O)N3CCc4ccccc4C3)nnc12,3,2,2,87*
O=C(Nc1cc(-c2ccccc2)nn1C1CCS(=O)(=O)C1)c1ccc(Cl)cc1 (configuration not stated),0,0,5,-18
SMILES,USP7 block,UCHL1 block,USP10 inh,USP8 inh
Cc1ccccc1NC(=O)CSC1=NC2(CCCCC2)Nc2ccccc21,2,0,3,37*
CCOc1cccc2nnc(NC(=O)Nc3ccccc3CC)n12,4,2,-1,13
COc1ccc(Cn2cc(-c3ccc(Cl)cc3)cc(C#N)c2=O)cc1,9,2,8,7
Cn1cc(S(=O)(=O)Nc2cnn(Cc3cccc(Cl)c3)c2)cn1,-3,6,4,77*
Cc1cc(C)c(NC(=O)Cn2c(=O)n(CCC(=O)NCc3ccc4c(c3)OCO4)c(=O)c3sccc32)c(C)c1,30*,8,57*,27
COCCCN1CCS(=O)(=O)c2c(Cl)c(F)nc(Oc3ccccc3)c21,-142,1,0,35*
Cc1ccc(N(Cc2nc3nc(C)cc(=O)n3[nH]2)C(=O)c2ccccc2F)cc1,-1,-2,2,-3
O=C(Nc1ccc(NS(=O)(=O)c2cccc(C(=O)N3CCCc4ccccc43)c2)cc1)c1ccccc1,8,7,11,4
CCCCCCCCCc1cc(OC(=O)c2c(CCCCCCCCC)cc(O)cc2O[C@@H]2O[C@H](CO)[C@@H](O)[C@H](O)[C@H]2O)cc(O)c1C(=O)O,100*,84*,97*,95*
O=C(C1CC1)N1CCCn2nc(-c3cccc(F)c3)cc2C1,-29,-1,-1,-16
O=C(Cc1ccc(O)cc1)N1CCC2(CC1)C(=O)NCN2C(=O)Cc1ccccc1,7,2,0,17
COc1ccc(CNc2ccc(C(=O)OCc3ccccc3F)cc2S(=O)(=O)Nc2cccc(OC)c2)cc1,6,2,33*,8
CSCC[C@H](NC(=O)OC(C)(C)C)C(=O)N1CCC(C(=O)N[C@@H](C)C(=O)Nc2ccc(C(C)C)cc2)CC1,5,5,-2,24
Cn1ccnc1C(=O)N1CCCC2(COCCN(CC3CC3)C2)C1 (configuration not stated),9,4,4,-19
COc1ccccc1-c1nc(-c2cn(-c3cccc(Cl)c3)nn2)no1,51*,27,71*,96*
O=C(Nc1cccc(C(F)(F)F)c1)c1ccc2c(c1)SC1=NS(=O)(=O)CCN12,-2,-1,3,0
Cc1ccc(NC(=O)CCC(=O)Nc2ccc3nc(N4CCCCC4)cc(C)c3c2)c(Br)c1,3,9,1,33*
COc1ccc(NC(=O)Nc2cccc(-c3nnc(-c4ccccc4)o3)c2)cc1OC,16,7,5,14
CC(C)(C)C(=O)N1CCCC(c2cncc(N3CC4(CCCCC4)OC3=O)n2)C1 (configuration not stated),3,1,2,-9
Cc1sc2ncnc(SCC(=O)c3cc(C)n(Cc4ccco4)c3C)c2c1C,-2,-1,2,63*
Cc1n[nH]c(C)c1CC(=O)NCc1nnc(-c2nccc3ccccc23)o1,4,2,-1,33*
NS(=O)(=O)c1ccc(NC(=O)COC(=O)c2sc3cc(F)ccc3c2Cl)cc1,15,2,25,37*
O=S1(=O)CCN(Cc2cccnc2)c2c(F)nc(N3CCOCC3)c(F)c21,-1,5,2,91*
O=C1CC(c2nc3ccccc3n2CCOc2ccc(Cl)cc2)CN1c1ccccc1 (configuration not stated),11,7,9,87*
N#Cc1c(-c2ccc(Cl)cc2)ccn2nc(-c3ccco3)nc12,-82,2,-9,48*

# From PubChem BioAssay
